# The full list was thinned out, with the strongest signals kept by preference.
# How the values were obtained:
# Experiment in all cases: glycan array binding signal (z-score within array); higher = stronger binding
# Details in all cases: glycan notation: IUPAC condensed, linker removed
# Fuc(a1-2)Gal(b1-3)GlcNAc = target: Fuc(a1-2)Gal(b1-3)GlcNAc
# How it was run: (§1)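 Glycan array data were curated from 3228 arrays in the Consortium for Functional Glycomics database and kept only where the protein sequence was available. Glycan names were converted to IUPAC-condensed notation, and columns mapping to the same glycan were averaged. The binding signal is a within-array Z-score, averaged across arrays of the same protein sequence at different concentrations or buffers and across linkers. Negative Z-scores can be read as non-binding.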
# [1] = target: Fuc(a1-2)Gal(b1-3)GlcNAc(b1-2)Man(a1-3)[Fuc(a1-2)Gal(b1-3)GlcNAc(b1-2)Man(a1-6)]Man(b1-4)GlcNAc(b1-4)GlcNAc
# How it was run: as §1
# Fuc(a1-2)Gal(b1-4)Glc6S = target: Fuc(a1-2)Gal(b1-4)Glc6S
# How it was run: as §1
# [2] = target: Fuc(a1-2)Gal(b1-4)GlcNAc(b1-3)Gal(b1-4)GlcNAc(b1-3)Gal(b1-4)GlcNAc
# How it was run: as §1
# [3] = target: Fuc(a1-2)Gal(b1-4)[Fuc(a1-3)]GlcNAc(b1-2)Man(a1-3)[Fuc(a1-2)Gal(b1-4)[Fuc(a1-3)]GlcNAc(b1-2)Man(a1-6)]Man(b1-4)GlcNAc(b1-4)GlcNAc
# How it was run: as §1
# [4] = target: Fuc(a1-2)[Gal(a1-3)]Gal(b1-4)GlcNAc(b1-2)Man(a1-3)[Fuc(a1-2)[Gal(a1-3)]Gal(b1-4)GlcNAc(b1-2)Man(a1-6)]Man(b1-4)GlcNAc(b1-4)GlcNAc
# How it was run: as §1
# [5] = target: Fuc(a1-3)[Gal3S(b1-4)]Glc6S
# How it was run: as §1
# [6] = target: Fuc(a1-3)[Gal3S(b1-4)]GlcNAc
# How it was run: as §1
# [7] = target: Fuc(a1-3)[Neu5Ac(a2-3)]Gal(b1-4)GlcNAc(b1-3)GalNAc
# How it was run: as §1
# Gal(a1-3)Gal(b1-4)Glc = target: Gal(a1-3)Gal(b1-4)Glc
# How it was run: as §1
# [8] = target: Gal(a1-3)Gal(b1-4)[Fuc(a1-3)]GlcNAc(b1-2)Man(a1-3)[Gal(a1-3)Gal(b1-4)[Fuc(a1-3)]GlcNAc(b1-2)Man(a1-6)]Man(b1-4)GlcNAc(b1-4)GlcNAc
# How it was run: as §1
# [9] = target: Gal(b1-3)[Fuc(a1-4)]GlcNAc(b1-2)Man(a1-3)[Gal(b1-3)[Fuc(a1-4)]GlcNAc(b1-2)Man(a1-6)]Man(b1-4)GlcNAc(b1-4)GlcNAc
# How it was run: as §1
# Gal3S6S(b1-4)GlcNAc6S = target: Gal3S6S(b1-4)GlcNAc6S
# How it was run: as §1
# Gal6S(b1-4)GlcNAc6S = target: Gal6S(b1-4)GlcNAc6S
# How it was run: as §1
# [10] = target: GalNAc(b1-3)Gal(a1-4)Gal(b1-4)GlcNAc(b1-3)Gal(b1-4)Glc
# How it was run: as §1
# [11] = target: GalNAc(b1-4)GlcNAc(b1-2)Man(a1-3)[GalNAc(b1-4)GlcNAc(b1-2)Man(a1-6)]Man(b1-4)GlcNAc(b1-4)GlcNAc
# How it was run: as §1
# [12] = target: GlcNAc(b1-3)[GlcNAc(b1-6)]GalNAc
# How it was run: as §1
# [13] = target: GlcNAc(b1-6)Gal(b1-4)GlcNAc
# How it was run: as §1
# GlcNAc3Prop(b1-4)GlcNAc = target: GlcNAc3Prop(b1-4)GlcNAc
# How it was run: as §1
# [14] = target: GlcNAc6S(b1-3)Gal(b1-4)GlcNAc
# How it was run: as §1
# [15] = target: Man(a1-2)Man(a1-2)Man(a1-6)[Man(a1-3)]Man
# How it was run: as §1
# [16] = target: Man(a1-2)Man(a1-3)[Man(a1-2)Man(a1-6)]Man
# How it was run: as §1
# [17] = target: Man(a1-3)[Man(a1-6)]Man(a1-6)[Man(a1-2)Man(a1-3)]Man(b1-4)GlcNAc(b1-4)GlcNAc
# How it was run: as §1
# [18] = target: Man(a1-3)[Man(a1-6)]Man(a1-6)[Man(a1-3)]Man(b1-4)GlcNAc(b1-4)GlcNAc
# How it was run: as §1
# Neu5Ac(a2-3)Gal(b1-4)Glc = target: Neu5Ac(a2-3)Gal(b1-4)Glc
# How it was run: as §1
# [19] = target: Neu5Ac(a2-3)Gal(b1-4)GlcNAc6S
# How it was run: as §1
# [20] = target: Neu5Ac(a2-3)Gal(b1-4)[Fuc(a1-3)]GlcNAc
# How it was run: as §1
# [21] = target: Neu5Ac(a2-3)Gal6S(b1-4)GlcNAc
# How it was run: as §1
# [22] = target: Neu5Ac(a2-3)Gal6S(b1-4)[Fuc(a1-3)]GlcNAc
# How it was run: as §1
# [23] = target: Neu5Ac(a2-3)[GalNAc(b1-4)]Gal(b1-4)GlcNAc
# How it was run: as §1
# [24] = target: Neu5Ac(a2-6)Gal(b1-4)GlcNAc(b1-3)Gal(b1-3)GlcNAc
# How it was run: as §1
# [25] = target: Neu5Ac(a2-6)Gal(b1-4)GlcNAc(b1-3)Gal(b1-4)GlcNAc
# How it was run: as §1
# [26] = target: Neu5Ac(a2-6)Gal(b1-4)GlcNAc(b1-3)Gal(b1-4)[Fuc(a1-3)]GlcNAc(b1-3)Gal(b1-4)[Fuc(a1-3)]GlcNAc
# How it was run: as §1
binder,measurement,setting,value
"StdA (Salmonella typhimurium), Q8Z3Z0 (protein) MAAAGMMYGASVFAADTTPTAGPFGSGKILFTGTITNSPCDIAPGDDAITVPFGQISYRKLNTANATTDSKPFTIHLQNCAFDPNETTIAGSAGKMSKVTVSFSGTADTSGKAYVSTGSAQHVGVQLLKGDNTSLITPNTPMPDGDAQQLQAGNNELNFFARLIALTDAATPGDVNASVTYTLKYL",glycan array binding signal (z-score),Fuc(a1-2)Gal(b1-3)GlcNAc,-0.15
same,glycan array binding signal (z-score),[1],10.3
same,glycan array binding signal (z-score),Fuc(a1-2)Gal(b1-4)Glc6S,0.205
same,glycan array binding signal (z-score),[2],0.168
same,glycan array binding signal (z-score),[3],2.3
same,glycan array binding signal (z-score),[4],-0.604
same,glycan array binding signal (z-score),[5],6.5
same,glycan array binding signal (z-score),[6],0.034
same,glycan array binding signal (z-score),[7],4.78
same,glycan array binding signal (z-score),Gal(a1-3)Gal(b1-4)Glc,0.257
same,glycan array binding signal (z-score),[8],4.97
same,glycan array binding signal (z-score),[9],5.67
same,glycan array binding signal (z-score),Gal3S6S(b1-4)GlcNAc6S,-0.494
same,glycan array binding signal (z-score),Gal6S(b1-4)GlcNAc6S,-0.164
same,glycan array binding signal (z-score),[10],0.837
same,glycan array binding signal (z-score),[11],3.5
same,glycan array binding signal (z-score),[12],0.036
same,glycan array binding signal (z-score),[13],0.557
same,glycan array binding signal (z-score),GlcNAc3Prop(b1-4)GlcNAc,-0.424
same,glycan array binding signal (z-score),[14],1.03
same,glycan array binding signal (z-score),[15],-0.088
same,glycan array binding signal (z-score),[16],-0.749
same,glycan array binding signal (z-score),[17],-0.109
same,glycan array binding signal (z-score),[18],-0.131
same,glycan array binding signal (z-score),Neu5Ac(a2-3)Gal(b1-4)Glc,-0.372
same,glycan array binding signal (z-score),[19],-0.404
same,glycan array binding signal (z-score),[20],-0.614
same,glycan array binding signal (z-score),[21],-0.214
same,glycan array binding signal (z-score),[22],-0.437
same,glycan array binding signal (z-score),[23],-0.022
same,glycan array binding signal (z-score),[24],-0.819
same,glycan array binding signal (z-score),[25],-0.14
same,glycan array binding signal (z-score),[26],0.009
